# Source: PubChem BioAssay (Broad Institute)
# Myc binder: binds human c-Myc on microarray | P01106 | small molecule microarray, His-c-Myc binding, anti-His fluorescence | calls only | 17,000 compounds, 1.5% hits;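 active means spot fluorescence over background with P-value below 7% in all four replicate spots, showing protein binding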;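 further: score is binary with 100 for all four spots passing and 0 otherwise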
# NFkB binder: NF-kappa-B p105 (human) binding; Small molecule microarray, anti-His fluorescence binding; 17,000 compounds, 1.3% hits; AID 624139; calls only; P19838;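 active means spot fluorescence over background significantly raised, with a chance value under 7% in all four replicate spots of the compound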;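 further: probe protein is his-tagged human p50 processed subunit at 1 µg/ml; raw spot fluorescence signals with no normalization applied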
# STAT3 binder: binds human STAT3 on microarray | P40763 | Small molecule microarray, His-STAT3 binding, anti-His fluorescence | calls only | 17,000 compounds, 0.2% hits | AID 624138;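 active means compounds whose four printed spots each show fluorescence over background unusually high for their array block, chance value under 7%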
# p53 mut binder: binds human mutant p53 on microarray. small molecule microarray binding, anti-GST fluorescence. calls only. 17,000 compounds, 0.4% hits. AID 624136;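 active means compounds whose four printed spots each glow above background more than chance allows, each with a p-value under 7%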
# Active calls of the source: *; i = inactive; + = active, no number. An excerpt weighted towards active compounds, which were near 2.4% of everything screened.
SMILES,Myc binder,NFkB binder,STAT3 binder,p53 mut binder
CCn1cnc2c(Nc3cccc(Cl)c3)nc(N[C@@H]3CCCC[C@@H]3N)nc21,+,i,i,i
CC(C)[C@H]1C(=O)N2CCC[C@H]2[C@]2(O)O[C@](NC(=O)[C@@H]3C=C4c5cccc6[nH]cc(c56)C[C@H]4N(C)C3)(C(C)C)C(=O)N12,i,i,i,i
CN1CC(C(=O)N[C@]2(C)O[C@@]3(O)[C@@H]4CCCN4C(=O)[C@H](Cc4ccccc4)N3C2=O)C=C2c3cccc4[nH]cc(c34)C[C@H]21 (stereo partly specified),+,+,i,i
Oc1cc2c(cc1O)C1c3ccccc3CNC1CC2 (stereo unspecified),i,i,i,i
